Assay results as given in the supplement of paper PMC10849652.
About 7,900 targets were measured; listed, in parts, are those with a hit and a random draw of the rest. About 0.6% of all pairs of compound and target were hits. Unmarked numbers belong to inactive results.

How the values were obtained:
Assay in all cases: log2 fold change, soluble protein after heating vs DMSO (PISA); higher = thermal stabilisation; K562 cells, 10 uM, 30 min; active = over 0.2 and 3.5 SD of the protein, either way, in both replicates (recomputed)
bafetinib = compound: Cc1ccc(NC(=O)c2ccc(CN3CC[C@H](N(C)C)C3)c(C(F)(F)F)c2)cc1Nc1nccc(-c2cncnc2)n1 [bafetinib]
Procedure, shortened: (§1)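 Soluble protein was quantified by TMTpro 16plex LC-MS/MS after channel sums were equalised. It was obtained as the supernatant after 21,000xg for 90 min from pooled aliquots of K562 cells (2×10^6 cells/mL, 10 μM compound, 30 min) heated for 3 min across 48°C-58°C and extracted in PBS with 0.5% NP-40 at 4°C. Thermal stability values are relative to control samples and come from duplicates. They are given as log2 fold changes.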

[1] = compound: Cc1cccc(CC(=O)N2CCc3c2ccc(-c2cn(C)c4ncnc(N)c24)c3F)n1
Procedure, shortened: as §1

nilotinib = compound: Cc1cn(-c2cc(NC(=O)c3ccc(C)c(Nc4nccc(-c5cccnc5)n4)c3)cc(C(F)(F)F)c2)cn1 [nilotinib]
Procedure, shortened: as §1

[2] = compound: Cc1nc(Nc2n[nH]c3c2CN(C(=O)N[C@H](CN(C)C)c2ccccc2)C3(C)C)c2sccc2n1
Procedure, shortened: as §1

dasatinib = compound: Cc1nc(Nc2ncc(C(=O)Nc3c(C)cccc3Cl)s2)cc(N2CCN(CCO)CC2)n1 [dasatinib]
Procedure, shortened: as §1

[3] = compound: Cc1ncc(-c2ccnc(Nc3ccc(S(C)(=O)=O)cc3)n2)n1C(C)C
Procedure, shortened: as §1

[4] = compound: Cn1cc(-c2ccc3c(c2)CCN3C(=O)Cc2cccc(C(F)(F)F)c2)c2c(N)ncnc21
Procedure, shortened: as §1

[5] = compound: Cn1cc(-c2ccc3nnc(C(F)(F)c4ccc5ncccc5c4)n3n2)cn1
Procedure, shortened: as §1

tipifarnib = compound: Cn1cncc1[C@@](N)(c1ccc(Cl)cc1)c1ccc2c(c1)c(-c1cccc(Cl)c1)cc(=O)n2C [tipifarnib]
Procedure, shortened: as §1

mubritinib = compound: FC(F)(F)c1ccc(/C=C/c2nc(COc3ccc(CCCCn4ccnn4)cc3)co2)cc1 [mubritinib]
Procedure, shortened: as §1

[6] = compound: NC(=O)Nc1cc(-c2cccc(F)c2)sc1C(=O)N[C@H]1CCCNC1
Procedure, shortened: as §1

[7] = compound: NC(=O)c1cnc(N[C@@H]2CCCC[C@@H]2N)nc1Nc1cccc(-n2nccn2)c1
Procedure, shortened: as §1

[8] = compound: NC1(c2ccc(-c3nc4ccn5c(=O)[nH]nc5c4cc3-c3ccccc3)cc2)CCC1
Procedure, shortened: as §1

[9] = compound: NCC(=O)Nc1ccc(-n2nc(C(F)(F)F)cc2-c2ccc3c(ccc4ccccc43)c2)cc1
Procedure, shortened: as §1

entinostat = compound: Nc1ccccc1NC(=O)c1ccc(CNC(=O)OCc2cccnc2)cc1 [entinostat]
Procedure, shortened: as §1

vorinostat = compound: O=C(CCCCCCC(=O)Nc1ccccc1)NO [vorinostat]
Procedure, shortened: as §1

citarinostat = compound: O=C(CCCCCCNC(=O)c1cnc(N(c2ccccc2)c2ccccc2Cl)nc1)NO [citarinostat]
Procedure, shortened: as §1

silmitasertib = compound: O=C(O)c1ccc2c(c1)nc(Nc1cccc(Cl)c1)c1ccncc12 [silmitasertib]
Procedure, shortened: as §1

[10] = compound: O=C1NC(=O)C(c2cnc3ccccn23)=C1c1cn2c3c(cc(F)cc13)CN(C(=O)N1CCCCC1)CC2
Procedure, shortened: as §1

[11] = compound: c1cc(OCCN2CCCCC2)cc(-c2n[nH]c3ccc(-c4nnc[nH]4)cc23)c1
Procedure, shortened: as §1

Chain of UniProt Q0VG06 (Q0VG06 whole entry, looked up): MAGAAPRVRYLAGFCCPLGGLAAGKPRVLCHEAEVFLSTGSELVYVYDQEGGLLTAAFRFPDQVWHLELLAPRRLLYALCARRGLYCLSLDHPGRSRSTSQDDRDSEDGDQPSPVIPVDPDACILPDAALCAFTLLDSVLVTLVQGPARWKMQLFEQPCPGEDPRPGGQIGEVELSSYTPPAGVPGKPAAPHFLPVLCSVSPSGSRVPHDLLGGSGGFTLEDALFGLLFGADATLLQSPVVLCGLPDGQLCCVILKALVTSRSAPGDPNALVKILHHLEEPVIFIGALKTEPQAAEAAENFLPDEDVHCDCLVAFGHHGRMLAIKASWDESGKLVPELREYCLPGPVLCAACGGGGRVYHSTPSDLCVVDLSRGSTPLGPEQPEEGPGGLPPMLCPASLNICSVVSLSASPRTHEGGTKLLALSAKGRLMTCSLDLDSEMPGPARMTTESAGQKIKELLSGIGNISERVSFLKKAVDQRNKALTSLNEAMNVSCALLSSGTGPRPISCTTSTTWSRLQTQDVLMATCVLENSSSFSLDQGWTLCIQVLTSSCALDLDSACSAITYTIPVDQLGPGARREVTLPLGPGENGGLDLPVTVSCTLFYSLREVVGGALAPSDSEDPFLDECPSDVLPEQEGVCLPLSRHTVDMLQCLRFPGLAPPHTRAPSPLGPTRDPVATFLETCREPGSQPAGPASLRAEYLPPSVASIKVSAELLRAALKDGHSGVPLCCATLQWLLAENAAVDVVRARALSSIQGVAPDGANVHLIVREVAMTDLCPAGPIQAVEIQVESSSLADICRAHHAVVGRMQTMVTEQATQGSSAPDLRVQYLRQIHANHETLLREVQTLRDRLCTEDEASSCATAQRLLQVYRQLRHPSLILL
Chain of UniProt P50402 (P50402 whole entry, looked up): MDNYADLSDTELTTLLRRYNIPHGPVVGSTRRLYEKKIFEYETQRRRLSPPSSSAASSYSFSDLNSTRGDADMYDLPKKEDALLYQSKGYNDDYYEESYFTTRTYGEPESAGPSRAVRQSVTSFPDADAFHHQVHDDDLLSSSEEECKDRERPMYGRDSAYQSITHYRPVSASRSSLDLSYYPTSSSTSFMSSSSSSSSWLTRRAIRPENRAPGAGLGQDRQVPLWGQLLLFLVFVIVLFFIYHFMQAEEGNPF
Chain of UniProt Q04637 (Q04637 whole entry, looked up): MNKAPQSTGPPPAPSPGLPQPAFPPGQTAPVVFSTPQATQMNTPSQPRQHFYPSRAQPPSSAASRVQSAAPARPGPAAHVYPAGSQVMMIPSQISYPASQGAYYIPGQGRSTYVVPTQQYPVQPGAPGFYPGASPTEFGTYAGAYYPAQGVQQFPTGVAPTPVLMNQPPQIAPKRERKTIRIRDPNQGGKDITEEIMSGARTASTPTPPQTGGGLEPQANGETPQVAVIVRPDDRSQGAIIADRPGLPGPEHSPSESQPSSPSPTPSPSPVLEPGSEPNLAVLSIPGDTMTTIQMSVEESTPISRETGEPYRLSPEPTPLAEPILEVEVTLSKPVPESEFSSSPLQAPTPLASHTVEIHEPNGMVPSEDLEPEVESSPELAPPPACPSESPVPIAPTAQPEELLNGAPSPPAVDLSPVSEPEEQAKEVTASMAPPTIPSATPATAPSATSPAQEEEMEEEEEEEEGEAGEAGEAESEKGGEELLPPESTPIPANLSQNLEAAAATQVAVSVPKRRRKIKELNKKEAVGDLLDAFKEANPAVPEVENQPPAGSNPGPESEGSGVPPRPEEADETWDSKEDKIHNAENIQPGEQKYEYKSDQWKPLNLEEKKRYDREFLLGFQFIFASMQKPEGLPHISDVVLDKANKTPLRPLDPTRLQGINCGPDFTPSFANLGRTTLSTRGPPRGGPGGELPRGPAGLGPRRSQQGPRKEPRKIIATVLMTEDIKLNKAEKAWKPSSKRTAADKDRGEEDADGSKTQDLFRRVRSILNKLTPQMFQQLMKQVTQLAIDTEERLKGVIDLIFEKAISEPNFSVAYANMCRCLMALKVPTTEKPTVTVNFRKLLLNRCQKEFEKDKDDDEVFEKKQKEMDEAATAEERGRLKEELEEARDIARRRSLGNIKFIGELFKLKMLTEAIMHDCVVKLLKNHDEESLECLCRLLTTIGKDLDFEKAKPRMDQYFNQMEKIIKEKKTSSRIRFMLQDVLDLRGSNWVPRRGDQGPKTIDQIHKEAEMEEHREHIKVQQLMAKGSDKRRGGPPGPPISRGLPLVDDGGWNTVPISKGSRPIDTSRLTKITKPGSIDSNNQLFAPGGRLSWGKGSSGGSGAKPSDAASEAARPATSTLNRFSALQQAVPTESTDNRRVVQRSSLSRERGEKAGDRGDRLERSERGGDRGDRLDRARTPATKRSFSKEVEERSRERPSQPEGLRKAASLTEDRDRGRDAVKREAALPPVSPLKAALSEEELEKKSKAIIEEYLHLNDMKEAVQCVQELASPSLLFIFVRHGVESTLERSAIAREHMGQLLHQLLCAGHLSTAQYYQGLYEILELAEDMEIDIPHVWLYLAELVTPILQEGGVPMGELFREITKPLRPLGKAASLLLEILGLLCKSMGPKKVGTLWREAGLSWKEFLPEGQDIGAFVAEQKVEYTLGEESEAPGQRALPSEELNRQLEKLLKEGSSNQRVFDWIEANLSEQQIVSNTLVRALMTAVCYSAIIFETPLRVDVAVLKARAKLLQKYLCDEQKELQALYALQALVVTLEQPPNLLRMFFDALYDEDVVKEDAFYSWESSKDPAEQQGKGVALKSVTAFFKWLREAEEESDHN
Chain of UniProt Q9NRY5 (Q9NRY5 whole entry, looked up): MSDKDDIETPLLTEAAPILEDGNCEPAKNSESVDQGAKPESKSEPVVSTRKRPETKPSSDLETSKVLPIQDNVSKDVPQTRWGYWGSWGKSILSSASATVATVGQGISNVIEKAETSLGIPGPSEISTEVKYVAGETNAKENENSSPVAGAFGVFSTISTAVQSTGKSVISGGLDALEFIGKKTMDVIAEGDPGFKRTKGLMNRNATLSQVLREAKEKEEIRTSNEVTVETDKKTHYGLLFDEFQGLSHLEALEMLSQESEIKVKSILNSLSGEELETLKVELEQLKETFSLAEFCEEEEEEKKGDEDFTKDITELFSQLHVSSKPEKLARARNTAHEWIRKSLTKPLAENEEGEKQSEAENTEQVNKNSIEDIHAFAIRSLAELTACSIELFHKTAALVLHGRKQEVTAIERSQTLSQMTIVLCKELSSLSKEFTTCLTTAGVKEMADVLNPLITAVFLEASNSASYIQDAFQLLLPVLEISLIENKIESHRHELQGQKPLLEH
Chain of UniProt Q9H4H8 (Q9H4H8 whole entry, looked up): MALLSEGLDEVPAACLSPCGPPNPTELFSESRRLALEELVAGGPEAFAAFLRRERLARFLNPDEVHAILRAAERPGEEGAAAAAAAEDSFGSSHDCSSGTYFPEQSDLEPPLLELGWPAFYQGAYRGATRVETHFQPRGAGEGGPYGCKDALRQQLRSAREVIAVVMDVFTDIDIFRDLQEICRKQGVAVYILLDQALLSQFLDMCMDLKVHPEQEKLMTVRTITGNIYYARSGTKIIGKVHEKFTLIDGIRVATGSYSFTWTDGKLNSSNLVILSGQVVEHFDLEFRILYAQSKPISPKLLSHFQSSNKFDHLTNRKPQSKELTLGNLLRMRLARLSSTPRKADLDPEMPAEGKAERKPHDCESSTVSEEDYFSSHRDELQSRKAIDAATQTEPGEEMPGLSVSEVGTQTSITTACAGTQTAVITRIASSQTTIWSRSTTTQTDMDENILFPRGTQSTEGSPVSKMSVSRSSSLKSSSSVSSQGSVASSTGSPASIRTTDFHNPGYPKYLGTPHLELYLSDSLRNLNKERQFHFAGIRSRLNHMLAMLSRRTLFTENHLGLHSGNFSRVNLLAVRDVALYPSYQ
Chain of UniProt O60911 (O60911 whole entry, looked up): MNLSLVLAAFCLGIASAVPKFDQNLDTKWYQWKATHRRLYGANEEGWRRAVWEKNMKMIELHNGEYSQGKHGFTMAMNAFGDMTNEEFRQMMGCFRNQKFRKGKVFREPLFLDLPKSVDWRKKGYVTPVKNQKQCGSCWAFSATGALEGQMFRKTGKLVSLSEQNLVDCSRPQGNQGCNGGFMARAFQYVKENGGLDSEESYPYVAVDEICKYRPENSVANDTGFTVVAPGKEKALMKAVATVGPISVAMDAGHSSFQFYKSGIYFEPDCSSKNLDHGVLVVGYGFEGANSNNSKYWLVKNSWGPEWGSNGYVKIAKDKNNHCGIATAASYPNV
Chain of UniProt Q13948 (Q13948 whole entry, looked up): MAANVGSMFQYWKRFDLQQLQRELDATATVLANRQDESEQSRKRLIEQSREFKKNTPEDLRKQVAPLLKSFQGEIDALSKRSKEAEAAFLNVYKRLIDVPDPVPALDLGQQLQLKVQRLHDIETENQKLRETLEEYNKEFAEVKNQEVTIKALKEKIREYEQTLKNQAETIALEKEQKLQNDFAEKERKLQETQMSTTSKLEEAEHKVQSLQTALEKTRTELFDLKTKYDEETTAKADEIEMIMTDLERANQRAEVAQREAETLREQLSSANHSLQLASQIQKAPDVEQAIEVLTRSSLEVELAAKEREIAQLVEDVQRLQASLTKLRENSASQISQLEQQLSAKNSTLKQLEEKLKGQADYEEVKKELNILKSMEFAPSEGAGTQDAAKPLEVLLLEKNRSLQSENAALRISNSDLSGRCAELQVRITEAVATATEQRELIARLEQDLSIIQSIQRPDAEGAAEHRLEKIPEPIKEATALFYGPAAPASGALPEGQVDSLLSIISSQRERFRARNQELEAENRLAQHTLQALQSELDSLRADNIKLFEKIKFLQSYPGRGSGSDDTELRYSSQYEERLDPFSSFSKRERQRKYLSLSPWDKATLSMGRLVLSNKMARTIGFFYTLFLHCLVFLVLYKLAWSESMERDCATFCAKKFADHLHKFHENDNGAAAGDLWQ
Chain of UniProt P13498 (P13498 whole entry, looked up): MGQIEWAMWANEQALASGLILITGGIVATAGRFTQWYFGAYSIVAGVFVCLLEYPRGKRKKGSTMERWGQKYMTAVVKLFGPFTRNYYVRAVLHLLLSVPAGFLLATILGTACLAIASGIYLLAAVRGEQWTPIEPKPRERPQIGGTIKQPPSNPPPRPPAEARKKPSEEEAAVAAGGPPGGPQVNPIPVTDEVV

Target	log2 fold change (bafetinib)	log2 fold change [1]	log2 fold change (nilotinib)	log2 fold change [2]	log2 fold change (dasatinib)	log2 fold change [3]	log2 fold change [4]	log2 fold change [5]	log2 fold change (tipifarnib)	log2 fold change (mubritinib)	log2 fold change [6]	log2 fold change [7]	log2 fold change [8]	log2 fold change [9]	log2 fold change (entinostat)	log2 fold change (vorinostat)	log2 fold change (citarinostat)	log2 fold change (silmitasertib)	log2 fold change [10]	log2 fold change [11]
EOGT (UniProt Q5NDL2)	-0.009	-0.025	-0.044	0.055	-0.052	-0.005	-0.082	-0.038	0.029	-0.021	-0.008	-0.063	-0.045	-0.011	0.031	-0.092	-0.016	0.038	0.009	-0.063
CYBA (UniProt P13498)	-0.24 (active)	-0.06	0.01	0.034	-0.077	0.026	0.002	0.004	0	0.006	-0.028	-0.141	-0.044	-0.13	-0.004	0.018	-0.01	0	-0.01	-0.041
CUX1 isoform 2 (UniProt Q13948)	0.051	0.042	-0.001	-0.029	-0.084	0.078	0.072	0.063	0.062	0.007	-0.027	-0.031	-0.033	-0.026	0.343 (active)	0.076	0.137	-0.016	-0.047	-0.03
FAAP100 (UniProt Q0VG06)	0.201	0.043	-0.032	-0.005	0.035	-0.039	-0.005	0.101	0.1	0	0.009	0.039	-0.076	-0.031	-0.05	0.048	-0.012	-0.051	0.197	-0.053
DTWD2 (UniProt Q8NBA8)	-0.023	-0.008	0.065	-0.019	0.126	0.022	0.215	0.096	-0.071	-0.087	0.284	-0.03	-0.058	0.068	-0.079	0	0.152	0.089	0.26	-0.123
CTSV (UniProt O60911)	-0.696 (active)	-0.24	0.036	0.142	0.061	-0.056	0.016	-0.002	0.026	-0.009	0	-0.066	-0.296	-0.052	-0.063	-0.029	-0.008	0.027	-0.105	0.165
FAM114A2 (UniProt Q9NRY5)	-0.094	0.025	-0.035	-0.032	-0.083	0.004	0.001	0.019	-0.002	0.055	0.023	-0.089	-0.151	-0.062	0.051	0.034	0.05	0.02	-0.016	-0.013
DPH5 isoform 5 (UniProt Q9H2P9)	0.025	0.037	0.013	-0.023	0.253 (active)	0.003	0.085	0.006	-0.121	0.049	-0.036	-0.005	0.209	-0.003	-0.018	-0.009	0.017	-0.008	0.109	0.038
DTNBP1 (UniProt Q96EV8)	0.014	0.004	-0.047	-0.027	0.072	0.016	0.053	0.036	-0.083	-0.081	-0.022	-0.011	-0.038	-0.063	0.033	0.091	-0.001	-0.013	-0.032	-0.042
EDC3 (UniProt Q96F86)	-0.022	-0.013	-0.142	-0.127	-0.006	-0.151	-0.019	-0.006	-0.035	0	-0.162	-0.229	-0.119	-0.075	0.07	0.154	0.042	-0.047	-0.068	-0.152
EMD (UniProt P50402)	-0.167	-0.081	0.074	-0.071	-0.017	-0.045	-0.005	-0.098	0.087	0.031	-0.012	-0.064	-0.068	-0.041	-0.031	-0.017	-0.076	0.054	-0.084	-0.141
EEF1AKNMT (UniProt Q8N6R0)	0.067	-0.008	-0.02	-0.062	-0.118	0.084	-0.031	0.003	-0.154	0.089	-0.025	-0.061	-0.109	-0.017	0.038	0.161	-0.002	0.059	0.055	0.031
EIF4G1 isoform 8 (UniProt Q04637)	-0.002	0.046	-0.223	-0.11	-0.157	-0.17	-0.155	-0.117	-0.083	-0.071	-0.104	-0.273	-0.154	-0.106	0.185	0.116	0.058	-0.045	0.194	-0.269
FAM83D (UniProt Q9H4H8)	-0.022	0.145	-0.069	-0.088	-0.241	0.016	-0.073	-0.027	-0.107	0.023	-0.031	-0.073	-0.072	0.075	0.008	0.066	0.115	0.048	-0.058	0.059
FAF2 (UniProt Q96CS3)	-0.058	-0.022	-0.042	-0.049	-0.075	0	0.017	-0.04	-0.021	-0.011	-0.016	-0.038	-0.038	-0.027	0.021	0.092	0.015	0.007	-0.054	-0.018
E2F4 (UniProt Q16254)	-0.053	-0.026	-0.016	-0.141	-0.095	0.012	-0.007	-0.006	-0.009	0.01	0.004	-0.052	-0.105	-0.032	0.016	-0.052	0.067	0.001	0.015	0.005
